# Active and inactive are the calls of the source. Rule for the calls: active = hit-call score of the fitted dose curve at least 0.9, where 1 is the maximum; inactive = score below 0.9.
# Assay: ATG_CRE_CIS: Attagene CIS-FACTORIAL HepG2 Assay for human cAMP Responsive Element (CRE) binding protein 3 (AID 2282926)
# Conditions: HepG2 CRE cis-reporter, Attagene multiplexed mRNA; actives raise or lower the signal
# Experimental: ATG_CIS is a cell-based, multiplexed-readout assay that uses HepG2, a human liver cell line, with measurements taken at 24 hours after chemical dosing in a 24-well plate.ATG_CRE_CIS is one of 52 assay component(s) measured or calculated from the ATG_CIS assay. It is designed to make measurements of mRNA induction, a form of inducible reporter, as detected with fluorescence intensity signals by Reverse transcription polymerase chain reaction (RT-PCR) and Capillary electrophoresis technology.Data from the assay component ATG_CRE_CIS was analyzed into 1 assay endpoint. This assay endpoint, ATG_CRE_CIS, was analyzed with bidirectional fitting relative to DMSO as the negative control and baseline of activity. Using a type of inducible reporter, measures of mRNA for gain or loss-of-signal activity can be used to understand the reporter gene at the transcription factor-level as they relate to the gene CREB3. Furthermore, this assay endpoint can be referred to as a primary readout, because this assay has produced multiple assay endpoints where this one serves a reporter gene function. To generalize the intended target to other relatable targets, this assay endpoint is annotated to the dna binding intended target family, where the subfamily is basic leucine zipper.
# Human liver HepG2 cells are transiently transfected with multiple reporter transcription units (MRTUs) in 6-well plates using FuGene 6 reagent (Roche; 3 ml FuGene/1 mg DNA). The MRTU constructs are regulated by a cis-regulating element (promoter). […] A major difference between the CIS and TRANS system is that in CIS activities of endogenous TFs are measured, whereas the TRANS assay evaluates changes in activities of exogenous, chimeric NR-Gal4 proteins. […] At the end of 24 hour incubation, total RNA was isolated using TriZol reagent (Invitrogen). The isolated RNA is then reverse-transcribed using oligo(dT) primer and Mo-MLV reverse transcriptase (Invitrogen) with DNAse I (Ambion) treatment for 30 min. The one-tenth of the produced cDNA was amplified by PCR using Taq DNA polymerase (Invitrogen) and two reporter sequence-specific primers. The PCR products were fluorescently labeled by primer extension with 6-arboxyfluorescein (6-FAM) 5'-labeled reporter sequence-specific primer (2 min at 95 C, 20 s at 68 C and 10 min at 72 C) and these products were digested with 5U of HpaI (New England Biolabs) for 2h at 37 C. The fragments were purified using Qiaquick PCR columns (Qiagen), analyzed on an ABI 3130xL genetic analyzer (Applied Biosystems) with peak positions identified by using a set of X-rhodamine (ROX)-labeled MapMarker1000 molecular weight standards (BioVentures). The raw capillary electrophoresis data was processed using Attagraph software (Attagene).
Compound,outcome,AC50
CO[Si](CCCS)(OC)OC,inactive,–
CC(C)c1ccc(O)c(C(C)C)c1,inactive,–
CC1(C)[C@@H]2CC[C@@]1(C)C(=O)C2,inactive,–
O=C(Cl)c1ccc(C(=O)Cl)cc1,inactive,–
N#CC1(N)CCCCC1,inactive,–
Nc1ccnc(=O)[nH]1,inactive,–
O=S(=O)(O)c1ccc(N=Nc2c(O)ccc3ccccc23)cc1,inactive,–
c1ccc2c(c1)[nH]c1ccccc12,inactive,–
CCCCC(=O)O,inactive,–
COC(C=C(C)CCC=C(C)C)OC,inactive,–
CCc1occc(=O)c1O,inactive,–
O=C(O[C@@H]1Cc2c(O)cc(O)cc2O[C@@H]1c1cc(O)c(O)c(O)c1)c1cc(O)c(O)c(O)c1,inactive,–
CC(=O)/C=C/C1C(C)=CCCC1(C)C (stereo not given),inactive,–
N=C1C=CC(=C(c2ccc(N)cc2)c2ccc(N)cc2)C=C1,inactive,–
O=C(O)C(F)(F)C(F)(F)C(F)(F)C(F)(F)C(=O)O,inactive,–
COC(=O)CC(C)CCC=C(C)C (stereo not given),inactive,–
COc1cc(C)ccc1O,inactive,–
CC(C)CCCCCOC(=O)CS,inactive,–
CCC(C)C(=O)OCCc1ccccc1 (stereo not given),inactive,–
CC1OC(=O)C(C)OC1=O (stereo not given),inactive,–

Compound,outcome,AC50
CC(=O)OCCc1ccccc1,inactive,–
CCCCOCCOCCOC(C)=O,inactive,–
CC(C)(C)NC(=O)[C@H]1CC[C@H]2[C@@H]3CC[C@H]4NC(=O)C=C[C@]4(C)[C@H]3CC[C@]12C,inactive,–
O=C(O)c1cc(O)c2ccccc2c1O,inactive,–
CC(C)(C)C1CCC(=O)CC1,inactive,–
O=C(O)/C=C/c1ccccc1,inactive,–
CC(=O)OC/C=C(/C)CCC=C(C)C,inactive,–
COC(=O)c1ccc(C(=O)OC)c(C(=O)OC)c1,inactive,–
C[Si](C)(C)N[Si](C)(C)C,inactive,–
CC1=CC=C(C(C)C)CC1,inactive,–
C=C(C)C(=O)OCCCCCCCCCCCC,inactive,–
C=Cc1ccc(OC(C)=O)cc1,inactive,–
CCOB(OCC)OCC,inactive,–
CC=CC(=O)OCC(C)C,inactive,–
Cc1noc(NS(=O)(=O)c2ccc(N)cc2)c1C,inactive,–
C=CC(=O)O[C@H]1C[C@@H]2CC[C@@]1(C)C2(C)C,–,180 µM (active)
CCCC1CCCC(=O)O1 (stereo not given),inactive,–
C=C(C)[C@@H]1CC=C(C)CC1,inactive,–
COC(=O)C=Cc1ccccc1,inactive,–
Clc1cc(Cl)c(Cl)c(Cl)c1Cl,inactive,–
